The source made the active and inactive calls. The calls were made as follows: active = hit-call score of the fitted dose curve at least 0.9, where 1 is the maximum; inactive = score below 0.9.
Columns and labels:
Conditions in all cases: mRNA level, 48 h; actives raise or lower the signal
[1] = read-out: JUN Transcription Factor, JUN (gene 3725); assay: LTEA_HepaRG_JUN: Life Technologies and Expression Analysis (LTEA) Assay for JUN Transcription Factor using HepaRG (AID 2283513)
How it was run: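 Read-out is JUN transcript level by TaqMan qRT-PCR, normalized to ACTB, GAPDH and POLR2A, after 48 h chemical treatment of HepaRG cells. Concentration-response spanned eight half-log points up to 100 uM in 0.5% DMSO.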

[2] = read-out: Lipoprotein lipase (LPL), LPL (gene 4023); assay: LTEA_HepaRG_LPL: Life Technologies and Expression Analysis (LTEA) Assay for Lipoprotein lipase (LPL) using HepaRG (AID 2283515)
How it was run: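 HepaRG, 48 h exposure, 8-pt half-log dilutions from 100 uM, 0.5% DMSO vehicle, duplicates; qRT-PCR (Fluidigm array) of LPL mRNA vs housekeeping genes; bidirectional curve fit relative to DMSO baseline.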

[3] = read-out: MicroRNA 122 (MIR122), gene 406906; assay: LTEA_HepaRG_MIR122: Life Technologies and Expression Analysis (LTEA) Assay for MicroRNA 122 (MIR122) using HepaRG (AID 2283516); also: the transcript read is the microRNA miR-122
How it was run: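 Human liver HepaRG cultures receive test chemicals for 48 h at eight half-log concentrations from 100 uM. Expression is quantified by qRT-PCR with ACTB/GAPDH/POLR2A normalization and fitted bidirectionally against 0.5% DMSO.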

[4] = read-out: matrix metalloproteinase-10 (MMP10), MMP10 (gene 4319); assay: LTEA_HepaRG_MMP10: Life Technologies and Expression Analysis (LTEA) Assay for matrix metalloproteinase-10 (MMP10) using HepaRG (AID 2283517)
How it was run: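 Transcript levels come from Fluidigm qRT-PCR normalized to three housekeeping genes, with curves fitted bidirectionally against 0.5% DMSO. Human HepaRG cells were dosed for 48 hours at concentrations up to 100 uM.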

MYC, MYC (gene 4609) = assay: LTEA_HepaRG_MYC: Life Technologies and Expression Analysis (LTEA) Assay for MYC using HepaRG (AID 2283518)
How it was run: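 qRT-PCR read-out of MYC transcript (Fluidigm TaqMan, housekeeping-normalized) after 48 h chemical exposure of HepaRG cells; eight concentrations, top 100 uM, half-log steps. Bidirectional curve fitting against 0.5% DMSO vehicle baseline.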

[5] = read-out: matrix metalloproteinase-3 (MMP3), MMP3 (gene 4314); assay: LTEA_HepaRG_MMP3: Life Technologies and Expression Analysis (LTEA) Assay for matrix metalloproteinase-3 (MMP3) using HepaRG (AID 2283519)
How it was run: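 qRT-PCR read-out of MMP3 mRNA (normalised to three housekeeping genes) in HepaRG liver cells after 48 h chemical exposure; 8-point half-log series, top 100 uM, 0.5% DMSO vehicle. Bidirectional curve fitting against DMSO baseline.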

[6] = read-out: Paternally Expressed 10 (PEG10), PEG10 (gene 23089); assay: LTEA_HepaRG_PEG10: Life Technologies and Expression Analysis (LTEA) Assay for Paternally Expressed 10 (PEG10) using HepaRG (AID 2283520);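 as to AC50: differentiated HepaRG human liver cells in serum-free induction medium with 0.5% DMSO; PEG10 transcript by qRT-PCR normalised to ACTB GAPDH and POLR2A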
How it was run: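 Human HepaRG cultures are dosed for 48 h across an eight-point half-log series starting at 100 uM, with 0.5% DMSO as vehicle and baseline. Gain or loss of PEG10 transcript is measured by qRT-PCR and fitted in both directions.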

[7] = read-out: Protein phosphatase 2A (PPP2R4), PTPA (gene 5524); assay: LTEA_HepaRG_PPP2R4: Life Technologies and Expression Analysis (LTEA) Assay for Protein phosphatase 2A (PPP2R4) using HepaRG (AID 2283522)
How it was run: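 Cells were plated, cultured 48 h, switched to serum-free induction medium, then dosed for 48 h (8 points, max 100 uM, 0.5% DMSO). RNA was isolated and PPP2R4 expression measured by TaqMan qRT-PCR.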

[8] = read-out: Phosphatase and tensin (PTEN), PTEN (gene 5728); assay: LTEA_HepaRG_PTEN: Life Technologies and Expression Analysis (LTEA) Assay for Phosphatase and tensin (PTEN) using HepaRG (AID 2283523)
How it was run: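 HepaRG, 48 h exposure, 8-pt half-log series from 100 uM top, 0.5% DMSO vehicle, duplicates. Readout: Fluidigm qRT-PCR of PTEN transcript; housekeeping normalization (ACTB, GAPDH, POLR2A). Gain or loss fitted relative to DMSO baseline.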

[9] = read-out: solute carrier (SLC22A1), SLC22A1 (gene 6580); assay: LTEA_HepaRG_SLC22A1: Life Technologies and Expression Analysis (LTEA) Assay for solute carrier (SLC22A1) using HepaRG (AID 2283524);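 as to AC50: differentiated human HepaRG liver cells in serum-free induction medium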
How it was run: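 qRT-PCR readout (TaqMan, Fluidigm arrays) of SLC22A1 transcript, normalized to three housekeeping genes; bidirectional curve fit relative to 0.5% DMSO vehicle. Differentiated human HepaRG cells, 48 h chemical exposure, top concentration 100 uM, half-log steps, eight points.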

[10] = read-out: Pyruvate Dehydrogenase Kinase 4 (PDK4), PDK4 (gene 5166); assay: LTEA_HepaRG_PDK4: Life Technologies and Expression Analysis (LTEA) Assay for Pyruvate Dehydrogenase Kinase 4 (PDK4) using HepaRG (AID 2283525)
How it was run: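 HepaRG (human liver line), 48 h chemical exposure, 8-pt half-log CRC top 100 uM, 0.5% DMSO vehicle, duplicates. Readout: TaqMan qRT-PCR of PDK4 mRNA, housekeeping-normalized; gain/loss fit relative to DMSO baseline.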

[11] = read-out: NAD(P)H dehydrogenase [quinone] 1 (NQO1), NQO1 (gene 1728); assay: LTEA_HepaRG_NQO1: Life Technologies and Expression Analysis (LTEA) Assay for NAD(P)H dehydrogenase [quinone] 1 (NQO1) using HepaRG (AID 2283526)
How it was run: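 Transcript induction or suppression is quantified by qRT-PCR in human HepaRG liver cells dosed for 48 hours. Eight half-log concentrations topping at 100 uM are used, with 0.5% DMSO as vehicle and baseline.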

[12] = read-out: Nuclear factor erythroid 2-related factor 2 (Homo sapiens) (UniProt Q16236); assay: LTEA_HepaRG_NFE2L2: Life Technologies and Expression Analysis (LTEA) Assay for Nuclear factor erythroid 2-related factor 2 (NFE2L2) Transcription Factor using HepaRG (AID 2283527)
How it was run: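 HepaRG, 48 h dosing, 8-pt half-log series from 100 uM in 0.5% DMSO, duplicates. Read-out: NFE2L2 mRNA by qRT-PCR (ACTB/GAPDH/POLR2A normalization). Bidirectional curve fit vs DMSO baseline.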

[13] = read-out: succinate dehydrogenase complex iron sulfur subunit B (SDHB), SDHB (gene 6390); assay: LTEA_HepaRG_SDHB: Life Technologies and Expression Analysis (LTEA) Assay for succinate dehydrogenase complex iron sulfur subunit B (SDHB) using HepaRG (AID 2283528)
How it was run: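 Readout is SDHB transcript level by qRT-PCR, normalised to three housekeeping genes and fitted bidirectionally against 0.5% DMSO vehicle. Human HepaRG cells were treated for 48 h at up to 100 uM.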

[14] = read-out: Signal transducer and activator of transcription 3 (Homo sapiens) (UniProt P40763); assay: LTEA_HepaRG_STAT3: Life Technologies and Expression Analysis (LTEA) Assay for Signal transducer and activator of transcription (STAT3) using HepaRG (AID 2283529)
How it was run: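 HepaRG, 48 h exposure, 8-pt half-log series (top 100 uM), 0.5% DMSO vehicle, duplicates. Readout: STAT3 transcript by Fluidigm qRT-PCR, housekeeping-normalized; bidirectional fit vs DMSO baseline.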

[15] = read-out: solute carrier (SLCO1B1), SLCO1B1 (gene 10599); assay: LTEA_HepaRG_SLCO1B1: Life Technologies and Expression Analysis (LTEA) Assay for solute carrier (SLCO1B1) using HepaRG (AID 2283530)
How it was run: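 SLCO1B1 transcript read by qRT-PCR (Fluidigm arrays), normalized to three housekeeping genes, after 48 h chemical exposure of HepaRG cells; bidirectional concentration-response fitting versus 0.5% DMSO baseline. Eight-point half-log series, maximum 100 uM.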

[16] = read-out: sulfotransferase 2A1 (SULT2A1), SULT2A1 (gene 6822); assay: LTEA_HepaRG_SULT2A1: Life Technologies and Expression Analysis (LTEA) Assay for sulfotransferase 2A1 (SULT2A1) using HepaRG (AID 2283531)
How it was run: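 HepaRG, 48 h chemical exposure, 8-pt half-log curve from 100 uM in 0.5% DMSO, duplicates. Readout: TaqMan qRT-PCR of SULT2A1 mRNA, housekeeping-normalized. Bidirectional fit vs DMSO baseline.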

[17] = read-out: Transforming Growth Factor (TGFA), TGFA (gene 7039); assay: LTEA_HepaRG_TGFA: Life Technologies and Expression Analysis (LTEA) Assay for Transforming Growth Factor (TGFA) using HepaRG (AID 2283532)
How it was run: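 qRT-PCR read-out of TGFA transcript, normalized to three housekeeping genes, fitted bidirectionally against 0.5% DMSO baseline. Human HepaRG cultures received chemicals for 48 h at eight half-log concentrations, top 100 uM.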

Measured: AC50

Chain of Nuclear factor erythroid 2-related factor 2 (Homo sapiens) (Q16236 whole entry, looked up): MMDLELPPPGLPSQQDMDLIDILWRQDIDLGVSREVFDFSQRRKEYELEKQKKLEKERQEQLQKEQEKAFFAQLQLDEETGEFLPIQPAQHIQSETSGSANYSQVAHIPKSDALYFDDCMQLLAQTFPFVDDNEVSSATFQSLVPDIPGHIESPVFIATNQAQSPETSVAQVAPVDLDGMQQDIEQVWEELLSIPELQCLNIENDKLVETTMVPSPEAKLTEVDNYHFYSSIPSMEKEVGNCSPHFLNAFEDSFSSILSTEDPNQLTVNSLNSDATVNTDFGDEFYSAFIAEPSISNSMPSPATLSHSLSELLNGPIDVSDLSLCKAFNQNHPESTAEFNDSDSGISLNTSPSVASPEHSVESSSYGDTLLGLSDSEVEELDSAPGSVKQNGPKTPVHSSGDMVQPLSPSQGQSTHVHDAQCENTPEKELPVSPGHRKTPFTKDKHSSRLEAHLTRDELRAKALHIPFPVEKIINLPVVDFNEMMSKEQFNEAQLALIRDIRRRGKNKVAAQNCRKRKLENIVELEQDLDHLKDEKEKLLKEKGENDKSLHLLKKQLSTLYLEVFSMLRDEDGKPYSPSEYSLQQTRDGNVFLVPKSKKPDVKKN
Chain of Signal transducer and activator of transcription 3 (Homo sapiens) (P40763 whole entry, looked up): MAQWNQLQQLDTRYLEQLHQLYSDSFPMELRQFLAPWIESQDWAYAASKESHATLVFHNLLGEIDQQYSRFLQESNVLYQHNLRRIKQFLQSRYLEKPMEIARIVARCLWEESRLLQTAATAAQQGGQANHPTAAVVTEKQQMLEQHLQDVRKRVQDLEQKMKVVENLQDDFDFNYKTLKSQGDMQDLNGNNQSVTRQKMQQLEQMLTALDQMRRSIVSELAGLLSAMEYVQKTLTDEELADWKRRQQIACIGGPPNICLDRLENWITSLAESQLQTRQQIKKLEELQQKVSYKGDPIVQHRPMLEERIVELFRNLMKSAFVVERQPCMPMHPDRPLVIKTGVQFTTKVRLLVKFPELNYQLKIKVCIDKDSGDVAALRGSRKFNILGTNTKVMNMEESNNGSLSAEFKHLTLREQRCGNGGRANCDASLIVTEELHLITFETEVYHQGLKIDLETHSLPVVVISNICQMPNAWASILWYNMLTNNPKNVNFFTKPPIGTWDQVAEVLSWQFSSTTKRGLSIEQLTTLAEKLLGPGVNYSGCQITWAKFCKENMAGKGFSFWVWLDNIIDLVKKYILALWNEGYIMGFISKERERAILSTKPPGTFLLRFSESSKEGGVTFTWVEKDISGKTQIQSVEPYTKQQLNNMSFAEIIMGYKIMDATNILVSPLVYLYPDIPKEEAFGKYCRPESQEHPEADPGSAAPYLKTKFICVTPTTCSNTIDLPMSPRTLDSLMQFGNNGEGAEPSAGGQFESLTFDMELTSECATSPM

Cc1[nH]cnc1C[C@H]1CCc2c(C)c3ccccc3n2C1=O
inactive: [11] | [14] | [17]
active: [1] 44.5 µM | [2] 79 µM | [3] 14.1 µM | [4] 70.1 µM | MYC, MYC (gene 4609) 31.4 µM | [5] 77.3 µM | [6] 20.8 µM | [7] 73.1 µM | [8] 79.3 µM | [9] 29 µM | [10] 68.3 µM | [12] 44.5 µM | [13] 81.5 µM | [15] 21.5 µM | [16] 63.6 µM

CC(C)=CCC/C(C)=C\CO
not listed: [11]
inactive: all other assays above

O=C(OC[C@H]1O[C@@H](OC(=O)c2cc(O)c(O)c(OC(=O)c3cc(O)c(O)c(O)c3)c2)[C@H](OC(=O)c2cc(O)c(O)c(OC(=O)c3cc(O)c(O)c(O)c3)c2)[C@@H](OC(=O)c2cc(O)c(O)c(OC(=O)c3cc(O)c(O)c(O)c3)c2)[C@@H]1OC(=O)c1cc(O)c(O)c(OC(=O)c2cc(O)c(O)c(O)c2)c1)c1cc(O)c(O)c(OC(=O)c2cc(O)c(O)c(O)c2)c1
active: [2] 15.2 µM | [3] 9.05 µM | [4] 9.49 µM | MYC, MYC (gene 4609) 6.08 µM | [5] 15.2 µM | [6] 9.75 µM | [7] 3.88 µM | [9] 15.2 µM | [10] 24.5 µM | [11] 5.1 µM | [12] 15.2 µM | [15] 9.07 µM | [16] 9.46 µM | [17] 6.41 µM
inactive: [1] | [8] | [13] | [14]

CCCCCCCCO
inactive: all assays above

O=c1n(CC2CO2)c(=O)n(CC2CO2)c(=O)n1CC1CO1 (stereo not given)
inactive: all assays above

Nc1cccc(N)c1
inactive: all assays above

CC(C)=CCCC(C)CCO (stereo not given)
inactive: all assays above

Reference: PubChem BioAssay (EPA / NIEHS)
